# Screens: PubChem, National Center for Advancing Translational Sciences (NCATS)
# Hits are enriched below; roughly 14% of the tested compounds scored in any of these assays.
# Pf growth 96h: P. falciparum growth inhibition at 96 hour, primary screen for plastid delayed-death inhibitors; 320,000 tested, 6.9% active; Potency, µM (highest dose often 28.7 µM), without a hit: at the top dose activity change, negative = inhibition, usual class: inhibitors; P. falciparum luciferase reporter growth, 96 h; note: potency is the fitted concentration of half-maximal effect
#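 Cell-based qHTS: luciferase-tagged P. falciparum in erythrocytes (2% hematocrit, 0.05% parasitemia final) incubated with compounds for 96 hours, 37 C, 5% CO2; luciferase detection reagent then added and luminescence measured.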
# Pf growth 48h: inhibits P. falciparum growth in the first generation, 48 h; 310,000 tested, 5.9% active; AID 504832; P. falciparum luciferase growth in erythrocytes, 48 h; Potency, µM (titrated, usually from 28.7 µM), inactives show top-dose activity change, negative = inhibition, most hits filed as inhibitors; note: potency is the fitted concentration of half-maximal effect
#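 Compounds are pin-transferred into medium, infected erythrocytes (2% hematocrit, 0.1% parasitemia final) are added, and plates sit one parasite generation at 37 C in 5% CO2. Detection reagent is then added and luminescence measured.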
# HCV inhibitor: HCV inhibition; Huh7.5.1 HCVcc-Cre infection, luciferase reporter, 44 h; Potency, µM (top dose mostly 41.8 µM), for inactives: top-dose activity change, negative = inhibition, hits mostly inhibitors; 340,000 tested, 3.4% active; AID 651820; note: potency is the fitted concentration of half-maximal effect
#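 Reporter virus HCVcc-Cre (~0.5 moi) infects cells exposed to compound; seeding density 1,000 cells/well with 4 h settling beforehand. Luminescence, 15 sec read, taken 44 h post-infection following a 15 min RT substrate incubation.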
# HCMV antiviral: inhibitors of human cytomegalovirus; HFF cells, HCMV-luciferase reporter, 72 h; active compounds read low; activity change, negative = inhibition, % at 57.5 µM; 410,000 tested, 4.5% active; AID 1259415; in the data active = activity change below about -60%; inconclusive = no clear call, values can overlap the other calls; inactive = above about -39%
#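 Inhibition of viral replication was scored as loss of reporter luminescence in HFFs infected with HCMV-luciferase (MOI 1 PFU/cell) for 72 h; compounds tested at 2 doses, normalized to buffer and Salinomycin controls.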
# Lassa entry inh: blocks Lassa virus binding to or entry into cells; AID 540256; Lassa virus pseudotype entry inhibition, cell reporter; Potency, µM (highest dose often 37.9 µM), for inactives: top-dose activity change, negative = inhibition, actives largely listed as inhibitors; 300,000 tested, 1.2% active; calls by dose curve; tested in HEK293 cells; note: potency is the fitted concentration of half-maximal effect; nearly all actives have a fitted effect of over 50% in size
# MARV entry inh: inhibitors of Marburg virus binding or cell entry; Marburg virus pseudotyped entry inhibition, cell reporter; 300,000 tested, 1.8% active; AID 540276; Potency, µM (titrated, usually from 37.8 µM), for the others: at the top dose activity change, negative = inhibition, most hits filed as inhibitors; calls by dose curve; tested in HEK293 cells; note: potency is the fitted concentration of half-maximal effect
# * = called active by the depositor; u = inconclusive; x = not tested or not shown; [ ] = another dose, or the depositor's remark. Unless noted, calls come from the whole dose curve; as a rule, active = well fitted inhibition curve with a large enough effect; inconclusive = small, poorly fitted or top-dose-only effect, or another doubt; inactive = no such curve, though single readings can be large or run the other way. % is set by controls: 0 for no effect and ±100 for the full control effect.
SMILES,Pf growth 96h,Pf growth 48h,HCV inhibitor,HCMV antiviral,Lassa entry inh,MARV entry inh
CCOC(=O)c1cc(-c2ccc(Cl)cc2)nc2c1c(C)nn2CCC#N,u,u,u,-25.8,0.7%,u
O=C(CCS(=O)(=O)c1cc2c3c(c1)CCN3C(=O)CC2)NCc1ccc(F)cc1,x,x,x,-12.9,-3.3%[46.1 µM],x
COc1cc(Cl)c(NS(=O)(=O)c2ccc3c(c2)CC(C)N3C(=O)C2CCC2)c(OC)c1 (stereo not drawn),x,x,x,-86.3*,u,x
CNC(=S)N(CCc1c(C)[nH]c2ccc(OC)cc12)Cc1cc(OC)c(OC)c(OC)c1,14.7µM*,10.4µM*,u,34.1,u,u
COc1cc(CNCCN(C)C)c(Br)cc1OCC(=O)NCc1ccccc1,-2.7%,-1.4%,-4.0%,-32.8,2.3%,3.1%
COc1ccccc1NS(=O)(=O)c1cccc(C(=O)NN)c1,2.9%,-8.8%,17.6%,45.5,-0.4%,-9.1%
COc1ccccc1Nc1nc(N)nc(CN2CCCCC2)n1,-7.7%,-25.1%,6.6%,21.9,-1.1%,-0.5%
CC(C)(C)N(Cc1ccccc1)C(=O)CCc1ccccc1,13.1µM*,u,4.4%,u,28.8%,u
COc1ccc(-c2noc(CNC(=O)CCN3C(=O)[C@H]4CC=CC[C@H]4C3=O)n2)cc1,11.7µM*,-9.0%,5.8%,-17.3,x,x
Cc1ccc(Cn2c(=O)c3c(nc4n3CCN4Cc3ccco3)n(C)c2=O)cc1,32.8%,13.1µM*,u,-17.2,2.1%,1.9%
CC(C)(C)NC(=O)c1ccc(Sc2ccccc2)c([N+](=O)[O-])c1,u,10.4µM*,u,41.7,-25.7%,-19.6%
Cc1ccc(Oc2cc(NN3CCCCC3)c([N+](=O)[O-])cc2[N+](=O)[O-])c(Cl)c1,13.1µM*,u,5.3%,14.6,x,x
Cc1ccc(NC(=O)c2cc(S(=O)(=O)N3CCOCC3)c(Br)s2)cc1,u,-17.4%,-25.4%,-38.9,10µM*,-25.3%
O=C(c1ccccc1Br)N1CCN(Cc2ccc3c(c2)OCO3)CC1,u,3.0%,u,24.8,-4.5%,-7.7%
COc1ccc(-c2cc(C)no2)cc1S(=O)(=O)N1CCN(C(=O)c2ccco2)CC1,u,1.5%,-21.3%,13.6,x,x
CC1=NN(c2ccccc2)C(=O)/C1=C\C=C1\N(C)c2ccccc2C1(C)C,13.6%,u,u,-6.5,4.1%,8.1%
CC(=O)c1ccc(NC(=S)Nc2ccc(Br)c(Cl)c2)cc1,-0.9%,-0.7%,-16.2%,-16.2,-9.7%[46.1 µM],-16.4%[46.1 µM]
CCOC1=C2CN(S(=O)(=O)c3ccc(C)cc3)[C@H](c3cccc(Cl)c3)C[C@@H]2N(S(=O)(=O)c2ccccc2[N+](=O)[O-])[C@H](c2ccccc2)C1,x,x,x,-1.3,x,x
COc1ccc(NC(=O)CN(C)C(=O)c2cc(-c3ccc(OC)cc3)nc3ccccc23)cc1,u,9.28µM*,u,-12.4,u,u
CC(C)C1(C)C(=O)N=C2C3=C(CCCC3)C(=O)N21 (stereo not drawn),x,x,x,x,x,16.7%[46.1 µM]
COc1cc(-c2nnc(NC(=O)CS(=O)(=O)c3ccc(C)cc3)o2)cc(OC)c1OC,-13.7%,u,5.9%,9.2,1.0%,-1.9%
FC(F)(F)c1cccc(-c2nnn3c2nc(NC2CCCCC2)c2ccccc23)c1,x,x,x,42.7,12.0%[46.1 µM],0.3%[46.1 µM]
O=C(COCc1cc(-c2ccco2)on1)Nc1ccc(OC(F)(F)F)cc1,x,x,x,0.1,-4.6%[46.1 µM],x
CCCCNC(=O)c1cnn2c(C)c(Cc3c(F)cccc3Cl)c(C)nc12,x,x,x,6.6,4.2%[46.1 µM],x
CCOc1ccc(-c2cc3nc(C4CCN(C(=O)OC(C)(C)C)CC4)c(C(=O)Nc4ccc(C)c(F)c4)cn3n2)cc1,x,x,x,-93.1*,17.9%[46.1 µM],u
SMILES,Pf growth 96h,Pf growth 48h,HCV inhibitor,HCMV antiviral,Lassa entry inh,MARV entry inh
Cc1nc(SCC(=O)N2CCN(c3ccccc3)CC2)c2oc3ccccc3c2n1,26.6%,60.0%,10µM*,0.2,u,-27.5%
COc1ccc2[nH]c3c(c2c1)CCNC3C1CC=C(C)CC1 (stereo not drawn),21.9%,u,u,u,x,x
COc1cccc(NC(=O)CCCN2C(=O)C3CC=CCC3C2=O)c1 (stereo not drawn),43.0%,52.2%,-1.9%,24.6,-28.8%[46.1 µM],-0.2%[46.1 µM]
CC(Oc1ccc(F)cc1)C(=O)Nc1cc(C(F)(F)F)ccc1-n1cncn1 (stereo not drawn),0.415µM*,0.586µM*,u,-19.7,4.7%,u
CCOC(=O)C1(Cc2cccc(OC)c2)CCN(Cc2cccn2-c2nccs2)CC1,u,11.7µM*,-23.5%,-32.7,u,u
CN(c1ccc(F)cc1)S(=O)(=O)c1ccc(Cl)c(C(=O)NCC2(N3CCOCC3)CCCCC2)c1,x,x,11.2µM*,-37.6,u,u
C[C@@H]1CN([C@H](C)CO)C(=O)c2cc(NS(=O)(=O)c3ccccc3)ccc2O[C@@H](C)CCCCO[C@@H]1CN(C)Cc1ccccc1,x,x,x,-18.1,x,x
CC(NCc1cc(Br)ccc1OCC(=O)NCc1ccccc1)c1ccccc1 (stereo not drawn),u,u,u,-76.4*,x,x
COc1cc(C2NC(=S)NC(c3ccccc3)=C2C(C)=O)ccc1O (stereo not drawn),24.0%,34.5%,-2.4%,-36.7,-0.3%,-4.9%
COc1ccc(-c2cc(C)no2)cc1S(=O)(=O)N1CCN(c2ccccn2)CC1,-8.8%,-19.5%,12.6µM*,-18.2,u,u
COc1ccc(C)cc1S(=O)(=O)NCc1ccccn1,x,x,x,32.8,x,x
Cn1c(=O)c2cc(NC(=S)NC3CCCCC3)ccc2n1Cc1cccc(C(F)(F)F)c1,x,x,x,-70.5*,x,x
COCCCn1c(SCc2cccc(C(F)(F)F)c2)nc2cc(OC)c(OC)cc2c1=N,u,u,2.2%,-7.6,u,8.8%
CC(=O)c1cccc(Nc2cc(C)nc3c(C)cccc23)c1,-105.1%,11.7µM*,-16.7%,12.2,2.8%,u
COc1cccc(NC(=O)CN(C)C(=O)/C=C/c2ccc(S(=O)(=O)N3CCCCCC3)cc2)c1,x,x,x,-38.2,x,x
O=[N+]([O-])c1ccc(Sc2ccccn2)nc1,8.28µM*,u,6.7%,20.1,11.4%[46.1 µM],-1.4%[46.1 µM]
O=S(=O)(NCCc1csc2nc(-c3ccc(Cl)cc3)nn12)c1ccc2c(c1)OCCO2,x,x,x,-34.0,-0.5%[46.1 µM],x
O=C(NCc1ccc(F)cc1)c1cnc(N2CCCCC2)c2ccccc12,x,x,x,6.9,u,x
COc1cc(/C=N/NC(=O)c2c(C)nc3ccc(Cl)cn23)cc(OC)c1OC,4.4%,-16.2%,u,28.7,-9.2%[46.1 µM],4.47µM*
O=C(NCCCN1CCOCC1)c1cc(C(=O)C2CCCCC2)c[nH]1,0.0%,10.4µM*,20.0%,-8.1,-4.2%,-2.4%[46.1 µM]
CCN(CC)CCC(c1ccc2c(c1)OCO2)c1c(O)cc(OC)cc1OC (stereo not drawn),2.94µM*,1.47µM*,-14.8%,1.1,x,x
CCOC(=O)c1cc(-c2ccccc2)nc2c1c(C)nn2-c1ccccn1,x,u,10µM*,-7.6,-21.8%,u
COc1cc2c(cc1OC)C(C)N(C(=O)Cc1ccc(C(F)(F)F)cc1)CC2 (stereo not drawn),u,u,-28.2%,u,x,x
CC(=O)C1=C(c2ccccc2)NC(=O)NC1c1ccccc1 (stereo not drawn),u,17.2%,14.2%,-32.3,x,x
CCOc1ccc(/C=C2\SC(=S)N(CCC(=O)N(CCO)c3ccccc3)C2=O)cc1,u,u,u,-99.9*,u,u
